Measurements reported in the supplement of paper PMC10849652.
Of roughly 8,800 targets only a part is listed; those with a hit were picked by preference. About 0.5% of all pairs of compound and target were hits. Unmarked numbers belong to inactive results.

Assays:
Experiment in all cases: log2 fold change, soluble protein after heating vs DMSO (PISA); higher = thermal stabilisation; K562 lysate, 10 uM; active = over 0.2 and 3.5 SD of the protein, either way, in both replicates (recomputed)
[1] = compound: NCC(=O)Nc1ccc(-n2nc(C(F)(F)F)cc2-c2ccc3c(ccc4ccccc43)c2)cc1
Outline: (§1)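 Pellets of K562 cells were dounce-homogenised in PBS pH 7.4 with 1 mM MgCl2, and the crude extract was held at 1 mg/mL protein for a 30 min treatment with 10 μM compound. Aliquots were heated for 3 min over 48°C-58°C and pooled before NP-40 was added to 0.5% at 4°C. The supernatant from 21,000xg for 90 min was quantified by TMTpro 16plex LC-MS/MS with channel sums equalised. Values are reported from duplicates as log-two fold change in thermal stability relative to solvent controls.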

vorinostat = compound: O=C(CCCCCCC(=O)Nc1ccccc1)NO [vorinostat]
Outline: as §1

silmitasertib = compound: O=C(O)c1ccc2c(c1)nc(Nc1cccc(Cl)c1)c1ccncc12 [silmitasertib]
Outline: as §1

[2] = compound: O=C1NC(=O)C(c2cnc3ccccn23)=C1c1cn2c3c(cc(F)cc13)CN(C(=O)N1CCCCC1)CC2
Outline: as §1

entospletinib = compound: c1cn2cc(-c3ccc4cn[nH]c4c3)nc(Nc3ccc(N4CCOCC4)cc3)c2n1 [entospletinib]
Outline: as §1

FAM118B (UniProt Q9BPY3)
log2 fold change [1]: 0
log2 fold change (vorinostat): -0.273 (active)
log2 fold change (silmitasertib): 0.018
log2 fold change [2]: 0
log2 fold change (entospletinib): -0.005

ERAL1 (UniProt O75616)
log2 fold change [1]: -0.013
log2 fold change (vorinostat): -0.103
log2 fold change (silmitasertib): 0.044
log2 fold change [2]: -0.044
log2 fold change (entospletinib): -0.083

ELAVL1 isoform 2 (UniProt Q15717)
log2 fold change [1]: 0.042
log2 fold change (vorinostat): -0.326 (active)
log2 fold change (silmitasertib): 0.059
log2 fold change [2]: -0.051
log2 fold change (entospletinib): 0

FUBP3 (UniProt Q96I24)
log2 fold change [1]: -0.001
log2 fold change (vorinostat): -0.325 (active)
log2 fold change (silmitasertib): -0.032
log2 fold change [2]: 0.047
log2 fold change (entospletinib): -0.065

EWSR1 isoform 5 (UniProt Q01844)
log2 fold change [1]: 0.027
log2 fold change (vorinostat): 0.036
log2 fold change (silmitasertib): -0.034
log2 fold change [2]: 0.006
log2 fold change (entospletinib): 0.014

DVL2 (UniProt O14641)
UniProt O14641, sequence (O14641 whole entry, looked up): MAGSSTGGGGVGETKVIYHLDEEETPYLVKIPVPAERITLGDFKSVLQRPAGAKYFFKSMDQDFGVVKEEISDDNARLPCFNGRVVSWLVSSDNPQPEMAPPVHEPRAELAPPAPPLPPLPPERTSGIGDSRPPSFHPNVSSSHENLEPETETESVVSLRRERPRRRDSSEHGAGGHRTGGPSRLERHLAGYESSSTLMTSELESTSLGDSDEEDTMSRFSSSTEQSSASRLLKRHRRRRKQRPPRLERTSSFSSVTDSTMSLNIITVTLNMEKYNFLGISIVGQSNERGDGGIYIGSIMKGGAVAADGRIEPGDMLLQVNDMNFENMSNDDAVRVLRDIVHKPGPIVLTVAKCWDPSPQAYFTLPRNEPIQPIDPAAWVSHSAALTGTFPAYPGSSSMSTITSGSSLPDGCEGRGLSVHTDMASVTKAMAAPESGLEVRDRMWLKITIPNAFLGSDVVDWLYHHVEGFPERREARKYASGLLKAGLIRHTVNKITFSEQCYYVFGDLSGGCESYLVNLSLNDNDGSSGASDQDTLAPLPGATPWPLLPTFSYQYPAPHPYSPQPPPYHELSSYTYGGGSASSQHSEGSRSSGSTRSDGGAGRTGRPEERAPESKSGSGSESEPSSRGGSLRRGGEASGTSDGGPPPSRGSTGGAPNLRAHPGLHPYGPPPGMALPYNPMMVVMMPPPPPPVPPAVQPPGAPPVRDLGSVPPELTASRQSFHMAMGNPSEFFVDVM
log2 fold change [1]: -0.056
log2 fold change (vorinostat): 0.33 (active)
log2 fold change (silmitasertib): 0.049
log2 fold change [2]: 0.078
log2 fold change (entospletinib): -0.015

FAM118A (UniProt Q9NWS6)
log2 fold change [1]: 0.027
log2 fold change (vorinostat): -0.834 (active)
log2 fold change (silmitasertib): 0.024
log2 fold change [2]: -0.003
log2 fold change (entospletinib): -0.014

FBXO22 (UniProt Q8NEZ5)
log2 fold change [1]: 0.014
log2 fold change (vorinostat): -0.477 (active)
log2 fold change (silmitasertib): -0.022
log2 fold change [2]: -0.018
log2 fold change (entospletinib): 0.014

ENO1 isoform 2 (UniProt P06733)
log2 fold change [1]: -0.008
log2 fold change (vorinostat): 0.099
log2 fold change (silmitasertib): 0.045
log2 fold change [2]: 0.005
log2 fold change (entospletinib): -0.05

DST (UniProt Q03001)
log2 fold change [1]: 0.262
log2 fold change (vorinostat): -0.035
log2 fold change (silmitasertib): -0.02
log2 fold change [2]: 0.01
log2 fold change (entospletinib): -0.03

ECI2 (UniProt O75521)
UniProt O75521, sequence (O75521 whole entry, looked up): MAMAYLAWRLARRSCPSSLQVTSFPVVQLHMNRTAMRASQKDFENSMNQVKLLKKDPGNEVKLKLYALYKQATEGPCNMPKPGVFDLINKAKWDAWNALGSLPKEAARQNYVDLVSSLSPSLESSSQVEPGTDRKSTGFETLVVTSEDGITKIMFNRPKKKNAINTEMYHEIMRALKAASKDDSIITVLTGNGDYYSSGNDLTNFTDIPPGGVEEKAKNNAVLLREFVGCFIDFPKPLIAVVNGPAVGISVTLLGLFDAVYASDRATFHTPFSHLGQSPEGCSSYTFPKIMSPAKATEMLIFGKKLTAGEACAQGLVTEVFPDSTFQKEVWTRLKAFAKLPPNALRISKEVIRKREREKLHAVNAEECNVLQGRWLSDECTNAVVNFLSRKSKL
log2 fold change [1]: 0.08
log2 fold change (vorinostat): 0.146
log2 fold change (silmitasertib): 0.022
log2 fold change [2]: 0.284 (active)
log2 fold change (entospletinib): -0.033

DYNC1I2 isoform 5 (UniProt Q13409)
log2 fold change [1]: 0.009
log2 fold change (vorinostat): 0.126
log2 fold change (silmitasertib): 0.03
log2 fold change [2]: -0.005
log2 fold change (entospletinib): -0.007

GALK1 isoform 2 (UniProt P51570)
log2 fold change [1]: -0.017
log2 fold change (vorinostat): -0.338 (active)
log2 fold change (silmitasertib): 0.063
log2 fold change [2]: 0.023
log2 fold change (entospletinib): -0.088

DTYMK (UniProt P23919)
log2 fold change [1]: -0.022
log2 fold change (vorinostat): -0.294 (active)
log2 fold change (silmitasertib): 0.071
log2 fold change [2]: -0.023
log2 fold change (entospletinib): 0.061

GIGYF2 (UniProt Q6Y7W6)
log2 fold change [1]: -0.001
log2 fold change (vorinostat): -0.252 (active)
log2 fold change (silmitasertib): -0.007
log2 fold change [2]: -0.042
log2 fold change (entospletinib): 0.017

ENY2 (UniProt Q9NPA8)
UniProt Q9NPA8, sequence (Q9NPA8 whole entry, looked up): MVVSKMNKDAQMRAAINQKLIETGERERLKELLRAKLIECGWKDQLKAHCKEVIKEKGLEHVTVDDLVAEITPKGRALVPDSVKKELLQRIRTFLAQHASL
log2 fold change [1]: -0.066
log2 fold change (vorinostat): 0.118
log2 fold change (silmitasertib): -0.032
log2 fold change [2]: 0.016
log2 fold change (entospletinib): -0.018

DUS2 (UniProt Q9NX74)
log2 fold change [1]: -0.01
log2 fold change (vorinostat): -0.014
log2 fold change (silmitasertib): 0.555 (active)
log2 fold change [2]: -0.037
log2 fold change (entospletinib): -0.042

EPB41, A0A2R8Y6D0
log2 fold change [1]: 0.082
log2 fold change (vorinostat): 0.094
log2 fold change (silmitasertib): 0.037
log2 fold change [2]: -0.08
log2 fold change (entospletinib): 0.016

FPGT (UniProt O14772)
log2 fold change [1]: -0.014
log2 fold change (vorinostat): -0.574 (active)
log2 fold change (silmitasertib): 0.008
log2 fold change [2]: -0.015
log2 fold change (entospletinib): -0.062

FASTKD5 (UniProt Q7L8L6)
log2 fold change [1]: 0.016
log2 fold change (vorinostat): -0.354 (active)
log2 fold change (silmitasertib): 0.053
log2 fold change [2]: 0.022
log2 fold change (entospletinib): -0.008

FADS1, A0A0A0MR51
log2 fold change [1]: 0.054
log2 fold change (vorinostat): 0.093
log2 fold change (silmitasertib): -0.003
log2 fold change [2]: -0.046
log2 fold change (entospletinib): -0.028

ENGASE (UniProt Q8NFI3)
UniProt Q8NFI3, sequence (Q8NFI3 whole entry, looked up): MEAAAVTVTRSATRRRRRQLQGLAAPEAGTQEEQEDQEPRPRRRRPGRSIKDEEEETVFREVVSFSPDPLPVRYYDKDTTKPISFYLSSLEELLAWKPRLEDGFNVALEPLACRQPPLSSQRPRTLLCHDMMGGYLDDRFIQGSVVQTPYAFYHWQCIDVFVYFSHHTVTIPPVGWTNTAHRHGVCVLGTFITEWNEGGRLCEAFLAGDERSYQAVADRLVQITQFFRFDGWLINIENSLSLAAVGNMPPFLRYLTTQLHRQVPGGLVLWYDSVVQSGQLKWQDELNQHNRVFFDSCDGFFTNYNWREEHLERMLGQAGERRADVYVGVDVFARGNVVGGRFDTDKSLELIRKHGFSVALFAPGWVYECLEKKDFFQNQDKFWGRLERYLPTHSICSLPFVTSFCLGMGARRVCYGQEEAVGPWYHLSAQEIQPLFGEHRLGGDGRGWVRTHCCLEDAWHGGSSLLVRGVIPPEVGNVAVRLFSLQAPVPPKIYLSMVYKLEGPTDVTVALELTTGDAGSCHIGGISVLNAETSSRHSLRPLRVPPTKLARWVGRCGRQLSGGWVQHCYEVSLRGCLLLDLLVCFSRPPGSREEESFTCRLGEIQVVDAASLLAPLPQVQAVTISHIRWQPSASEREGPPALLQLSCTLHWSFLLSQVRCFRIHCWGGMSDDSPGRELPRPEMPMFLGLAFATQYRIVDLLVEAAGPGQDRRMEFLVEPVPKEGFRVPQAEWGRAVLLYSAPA
log2 fold change [1]: -0.01
log2 fold change (vorinostat): -0.337 (active)
log2 fold change (silmitasertib): 0.05
log2 fold change [2]: -0.013
log2 fold change (entospletinib): -0.004

GBA2 (UniProt Q9HCG7)
log2 fold change (vorinostat): -0.089
log2 fold change (silmitasertib): -0.004
log2 fold change [2]: -0.091
log2 fold change (entospletinib): -0.102

GGA2 (UniProt Q9UJY4)
log2 fold change [1]: -0.042
log2 fold change (vorinostat): -0.313 (active)
log2 fold change (silmitasertib): 0.016
log2 fold change [2]: 0.022
log2 fold change (entospletinib): -0.026

FLT4 (UniProt P35916)
log2 fold change [1]: -0.097
log2 fold change (vorinostat): -0.435 (active)
log2 fold change (silmitasertib): 0.178
log2 fold change (entospletinib): 0.054

GART (UniProt P22102)
log2 fold change [1]: 0.017
log2 fold change (vorinostat): -0.303 (active)
log2 fold change (silmitasertib): 0.006
log2 fold change [2]: 0.003
log2 fold change (entospletinib): 0.012

ECH1 (UniProt Q13011)
log2 fold change [1]: 0.041
log2 fold change (vorinostat): 0.081
log2 fold change (silmitasertib): -0.026
log2 fold change [2]: -0.052
log2 fold change (entospletinib): 0.022

FAT1 (UniProt Q14517)
log2 fold change (vorinostat): -0.229
log2 fold change (silmitasertib): 0.077
log2 fold change [2]: -0.196
log2 fold change (entospletinib): -0.034

EHHADH (UniProt Q08426)
UniProt Q08426, sequence (Q08426 whole entry, looked up): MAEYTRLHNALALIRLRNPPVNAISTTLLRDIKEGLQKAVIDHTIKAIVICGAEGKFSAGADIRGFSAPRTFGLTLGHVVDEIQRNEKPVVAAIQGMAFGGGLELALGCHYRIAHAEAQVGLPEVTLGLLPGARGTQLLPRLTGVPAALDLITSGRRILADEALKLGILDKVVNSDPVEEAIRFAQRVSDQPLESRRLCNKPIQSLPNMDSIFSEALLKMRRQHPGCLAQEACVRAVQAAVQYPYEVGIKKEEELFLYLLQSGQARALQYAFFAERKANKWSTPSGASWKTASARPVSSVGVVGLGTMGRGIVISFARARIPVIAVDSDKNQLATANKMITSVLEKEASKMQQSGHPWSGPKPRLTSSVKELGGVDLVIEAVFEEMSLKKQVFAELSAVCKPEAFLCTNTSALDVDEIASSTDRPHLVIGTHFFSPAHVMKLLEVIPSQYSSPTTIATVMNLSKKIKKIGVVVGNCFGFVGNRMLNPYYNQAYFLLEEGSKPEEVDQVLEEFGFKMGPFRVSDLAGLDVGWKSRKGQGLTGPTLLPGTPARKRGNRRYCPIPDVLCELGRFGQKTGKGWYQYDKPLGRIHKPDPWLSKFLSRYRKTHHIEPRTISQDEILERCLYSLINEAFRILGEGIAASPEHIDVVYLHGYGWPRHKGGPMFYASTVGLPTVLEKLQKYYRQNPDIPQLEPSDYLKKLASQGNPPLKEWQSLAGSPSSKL
log2 fold change (vorinostat): 0.706 (active)
log2 fold change (silmitasertib): -0.035
log2 fold change [2]: -0.048
log2 fold change (entospletinib): -0.013

GALNT2 (UniProt Q10471)
log2 fold change [1]: -0.018
log2 fold change (vorinostat): 0.069
log2 fold change (silmitasertib): 0.008
log2 fold change [2]: -0.09
log2 fold change (entospletinib): -0.034

FLAD1 (UniProt Q8NFF5)
log2 fold change [1]: -0.012
log2 fold change (vorinostat): -0.397 (active)
log2 fold change (silmitasertib): 0.102
log2 fold change [2]: -0.005
log2 fold change (entospletinib): 0.037

ESRRB isoform 1 (UniProt O95718)
log2 fold change (silmitasertib): 0.087

GIPC3 (UniProt Q8TF64)
UniProt Q8TF64, sequence (Q8TF64 whole entry, looked up): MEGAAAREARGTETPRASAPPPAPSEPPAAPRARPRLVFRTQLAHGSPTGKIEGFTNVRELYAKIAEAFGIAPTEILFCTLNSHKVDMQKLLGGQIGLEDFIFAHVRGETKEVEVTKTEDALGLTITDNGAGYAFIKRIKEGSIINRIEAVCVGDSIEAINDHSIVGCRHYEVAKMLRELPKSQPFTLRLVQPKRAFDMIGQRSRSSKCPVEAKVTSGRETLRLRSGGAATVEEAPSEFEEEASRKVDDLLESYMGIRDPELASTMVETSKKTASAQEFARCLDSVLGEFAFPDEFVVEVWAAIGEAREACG
log2 fold change (vorinostat): -0.336
log2 fold change (silmitasertib): 0.044
log2 fold change [2]: -0.007
log2 fold change (entospletinib): -0.017

EPB41 isoform 4 (UniProt P11171)
UniProt P11171, sequence (P11171 whole entry, looked up): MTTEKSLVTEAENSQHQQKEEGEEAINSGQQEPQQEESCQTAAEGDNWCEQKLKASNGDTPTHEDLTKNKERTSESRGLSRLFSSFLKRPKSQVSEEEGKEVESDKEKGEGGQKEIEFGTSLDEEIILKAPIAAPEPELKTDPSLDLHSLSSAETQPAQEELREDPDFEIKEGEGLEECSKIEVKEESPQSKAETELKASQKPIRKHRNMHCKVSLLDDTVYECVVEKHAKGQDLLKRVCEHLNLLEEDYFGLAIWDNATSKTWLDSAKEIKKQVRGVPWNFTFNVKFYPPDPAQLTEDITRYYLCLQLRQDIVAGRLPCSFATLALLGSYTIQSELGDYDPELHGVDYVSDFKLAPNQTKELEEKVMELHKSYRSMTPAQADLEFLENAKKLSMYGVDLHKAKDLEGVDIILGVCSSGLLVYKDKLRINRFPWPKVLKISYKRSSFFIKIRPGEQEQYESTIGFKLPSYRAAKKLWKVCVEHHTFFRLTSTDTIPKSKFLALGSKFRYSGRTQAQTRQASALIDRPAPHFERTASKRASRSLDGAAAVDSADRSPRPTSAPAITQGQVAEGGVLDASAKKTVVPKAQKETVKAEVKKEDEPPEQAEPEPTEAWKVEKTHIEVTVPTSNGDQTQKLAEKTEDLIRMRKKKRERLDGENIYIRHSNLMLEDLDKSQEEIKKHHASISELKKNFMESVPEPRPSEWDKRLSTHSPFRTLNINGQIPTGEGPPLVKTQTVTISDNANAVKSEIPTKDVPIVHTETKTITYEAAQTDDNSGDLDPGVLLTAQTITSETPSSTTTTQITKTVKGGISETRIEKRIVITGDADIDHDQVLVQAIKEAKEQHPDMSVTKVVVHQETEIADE
log2 fold change (vorinostat): 0.071
log2 fold change (silmitasertib): 0.101
log2 fold change [2]: -0.085

FMNL2 isoform 3 (UniProt Q96PY5)
log2 fold change (vorinostat): -0.587 (active)
log2 fold change (silmitasertib): -0.027
log2 fold change [2]: 0.045

EXO5 (UniProt Q9H790)
log2 fold change (vorinostat): 0.043
log2 fold change (silmitasertib): -0.06
log2 fold change [2]: 0.054

GART (UniProt C9JZG2)
log2 fold change [2]: -0.069
log2 fold change (entospletinib): 0.037

GCA (UniProt P28676)
log2 fold change (vorinostat): 1.36 (active)
log2 fold change (silmitasertib): -0.104

EPS8L2 (UniProt Q9H6S3)
UniProt Q9H6S3, sequence (Q9H6S3 whole entry, looked up): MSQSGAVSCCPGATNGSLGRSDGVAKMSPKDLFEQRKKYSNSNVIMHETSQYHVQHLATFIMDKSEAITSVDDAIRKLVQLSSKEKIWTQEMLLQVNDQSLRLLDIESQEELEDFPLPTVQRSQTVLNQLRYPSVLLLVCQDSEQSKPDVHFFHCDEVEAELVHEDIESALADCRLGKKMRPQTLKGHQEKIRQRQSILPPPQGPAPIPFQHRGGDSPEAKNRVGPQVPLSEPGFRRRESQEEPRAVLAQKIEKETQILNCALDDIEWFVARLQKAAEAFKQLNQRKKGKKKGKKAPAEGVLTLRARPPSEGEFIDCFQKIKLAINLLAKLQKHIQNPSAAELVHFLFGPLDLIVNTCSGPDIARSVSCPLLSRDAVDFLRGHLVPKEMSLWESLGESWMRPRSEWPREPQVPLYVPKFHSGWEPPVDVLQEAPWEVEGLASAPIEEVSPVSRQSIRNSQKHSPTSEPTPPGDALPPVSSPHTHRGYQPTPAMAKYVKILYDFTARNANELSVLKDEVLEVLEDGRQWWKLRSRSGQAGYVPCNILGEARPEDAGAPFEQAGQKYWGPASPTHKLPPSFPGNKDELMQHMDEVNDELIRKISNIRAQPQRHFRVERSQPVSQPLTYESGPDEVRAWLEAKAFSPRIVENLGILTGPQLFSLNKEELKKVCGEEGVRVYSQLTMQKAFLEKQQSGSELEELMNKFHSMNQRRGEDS
log2 fold change (vorinostat): 0.017
log2 fold change (silmitasertib): -0.019
log2 fold change [2]: 0.026
log2 fold change (entospletinib): 0.33 (active)

EIF2AK3 (UniProt Q9NZJ5)
log2 fold change (vorinostat): -0.142
log2 fold change (silmitasertib): 0.241

EWSR1 (UniProt H7BY36)
log2 fold change [1]: 0.136
log2 fold change [2]: -0.047
log2 fold change (entospletinib): 0.016

EID1 (UniProt Q9Y6B2)
log2 fold change (vorinostat): -0.192
log2 fold change (silmitasertib): 0.191
log2 fold change (entospletinib): -0.143

G6PD isoform 2 (UniProt P11413)
log2 fold change [1]: 0.008
log2 fold change (vorinostat): -0.46 (active)
log2 fold change (silmitasertib): -0.008
log2 fold change [2]: -0.003
log2 fold change (entospletinib): 0.032

FOXJ2 (UniProt Q9P0K8)
log2 fold change (vorinostat): -0.208
log2 fold change (silmitasertib): -0.058
log2 fold change (entospletinib): 0.033

ENO2 (UniProt P09104)
log2 fold change [1]: -0.021
log2 fold change (vorinostat): 0.03
log2 fold change (silmitasertib): -0.014
log2 fold change [2]: 0.001
log2 fold change (entospletinib): -0.068

FOXL2 (UniProt P58012)
log2 fold change (vorinostat): -0.501
log2 fold change (silmitasertib): -0.027
log2 fold change (entospletinib): -0.352

FNDC3A (UniProt Q9Y2H6)
log2 fold change (vorinostat): -0.018
log2 fold change (silmitasertib): -0.119
log2 fold change [2]: -0.146

DYRK1A isoform 2 (UniProt Q13627)
log2 fold change (vorinostat): -0.222
log2 fold change (silmitasertib): -0.035
log2 fold change [2]: 0.002

EBP (UniProt Q15125)
log2 fold change [1]: 0.134
log2 fold change (vorinostat): 0.1
log2 fold change (silmitasertib): -0.033
log2 fold change [2]: 0.097
log2 fold change (entospletinib): 0.013

FIBP (UniProt O43427)
log2 fold change [1]: -0.049
log2 fold change (vorinostat): -0.006
log2 fold change (silmitasertib): 0.119
log2 fold change [2]: -0.02
log2 fold change (entospletinib): -0.049

DST isoform 3 (UniProt Q03001)
log2 fold change (vorinostat): -0.041
log2 fold change (silmitasertib): 0.087
log2 fold change (entospletinib): -0.004

FTSJ1 isoform 2 (UniProt Q9UET6)
log2 fold change [1]: -0.109
log2 fold change (entospletinib): 0.047

ESRRA (UniProt P11474)
log2 fold change [1]: -0.094
log2 fold change (silmitasertib): 0.063
log2 fold change [2]: 0.026
log2 fold change (entospletinib): -0.034

EPB41, A0A2R8Y783
log2 fold change [1]: -0.071
log2 fold change (entospletinib): 0.393

GDE1 (UniProt Q9NZC3)
UniProt Q9NZC3, sequence (Q9NZC3 whole entry, looked up): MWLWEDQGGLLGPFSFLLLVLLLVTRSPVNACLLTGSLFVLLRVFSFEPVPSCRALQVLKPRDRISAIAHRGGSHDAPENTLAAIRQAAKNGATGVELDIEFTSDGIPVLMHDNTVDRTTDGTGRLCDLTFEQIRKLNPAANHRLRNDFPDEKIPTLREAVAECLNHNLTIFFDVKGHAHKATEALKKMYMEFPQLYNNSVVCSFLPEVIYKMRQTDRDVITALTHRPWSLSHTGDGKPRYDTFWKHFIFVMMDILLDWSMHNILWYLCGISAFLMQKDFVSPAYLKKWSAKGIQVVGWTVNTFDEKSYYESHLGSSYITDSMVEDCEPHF
log2 fold change (vorinostat): -0.007
log2 fold change (silmitasertib): 0.006
log2 fold change [2]: 0.04
log2 fold change (entospletinib): -0.162

ERG28 (UniProt Q9UKR5)
log2 fold change (entospletinib): 0.009

GC isoform 3 (UniProt P02774)
log2 fold change [1]: -0.058
log2 fold change [2]: 0.076
log2 fold change (entospletinib): -0.053

FBXO38 (UniProt Q6PIJ6)
log2 fold change [1]: -0.029
log2 fold change (vorinostat): -0.393
log2 fold change (silmitasertib): 0.34
log2 fold change [2]: -0.159
log2 fold change (entospletinib): -0.173
